57 compounds from PubChem BioAssay AID2025 (NMMLSC, 2009) can be followed below.

Structures are written as SMILES. About 980 (0.3%) of roughly 330,000 compounds were called active. Shown is part of a subset that was picked to be rich in actives. Unmarked numbers belong to inactive results.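 Rule for the calls: active = percent response vs DMSO below 50%; inconclusive = fewer than 70 events counted for the yeast strain; inactive = the rest.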

The assay is described as follows: RPL19A-GFP expression modulators in yeast, primary screen, cell-based, S. cerevisiae, multiplex flow cytometry, MLPCN (AID 2025).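 Note: median channel GFP fluorescence of the barcoded RPL19A-GFP strain; ratio of sample median GFP to plate DMSO average so 100% = DMSO; lower means less RPL19A-GFP as with rapamycin TOR inhibition.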 Particulars: S. cerevisiae RPL19A-GFP strain, 3 h, at 10 µM, active compounds read low. In general terms: In flow cytometry, cells or beads pass a laser one at a time.
For the compound `Cc1ccc(OCCCCN2CCCCC2)c(Br)c1`, the percent response vs DMSO was 96.8%.

Consider `Cc1cc(=O)oc2c(C)c(OCC(=O)NCCN3CCOCC3)ccc12`, for which the percent response vs DMSO is 97.4%.

As for `CCCc1nn2c(=O)cc(CSCC(=O)Nc3cccc(C)c3)nc2s1`, the percent response vs DMSO was 98%.

As for `COc1ccc2[nH]c(=O)c(C3c4cc(OC)c(OC)cc4CCN3C(=O)c3ccco3)cc2c1` (configuration not stated), the percent response vs DMSO is 103%.

Consider `COCCNC(=O)Nc1ccc2nc(-c3ccco3)c(-c3ccco3)nc2c1`, for which the percent response vs DMSO was 23.4% [may fluoresce violet] (active).

With `O=C(CNC(=O)c1ccc(Cl)cc1Cl)NCC(=O)Nc1ccccc1N1CCOCC1`, the percent response vs DMSO was 100%.

Consider `CCCOc1ccc(-c2c(C(=O)N/N=C/c3ccco3)nnn2-c2nonc2N)cc1`, for which the percent response vs DMSO is 99.2%.

Consider `CCCc1ccc(-c2c(C)sc(NC(=O)c3ccnn3C)c2C#N)cc1`, for which the percent response vs DMSO was 98%.

`O=C(O)c1ccc(S(=O)(=O)N2CCOCC2)o1`: the percent response vs DMSO was 47.2% [may fluoresce violet] (active).

Regarding `C=CCOC(=O)C1=C(C)OC(N)=C(C#N)C1c1ccc(F)cc1` (configuration not stated), the percent response vs DMSO is 91.2%.

In the case of `CCN(CC)c1ccc(C(=O)N/N=C(\C)c2cccc(OC)c2)cc1`, the percent response vs DMSO is 103%.

In the case of `Cc1c(C(=O)Nc2cccc(-c3nnc4n3CCCCC4)c2)oc2ccccc12`, the percent response vs DMSO is 111%.

For `CCOc1cc(N2CCOCC2)c(OCC)cc1NC(=O)c1cc(C)nc2ccccc12`, the percent response vs DMSO is 101%.

`NC(=O)C1CCN(CC(O)CSc2ccc(F)cc2)CC1` (configuration not stated): the percent response vs DMSO was 99.8%.

`O=C(CCNC(=O)c1ccc(Br)cc1)NCCCc1ccccc1`: the percent response vs DMSO is 101%.

In the case of `Cc1ccccc1S(=O)(=O)Cc1ccc(C(=O)NCCN2CCCCC2C)o1` (configuration not stated), the percent response vs DMSO was 34.3% [may fluoresce violet] (active).

As for `O=C(CCS(=O)(=O)c1cccc2nonc12)NCCc1ccccc1Cl`, the percent response vs DMSO was 104%.

With `Cc1c(C#N)c(NC(=O)c2ccccc2)n(Cc2ccccc2)c1C`, the percent response vs DMSO was 92.3%.

For `Cc1ccc(SCC2=NNC(=O)C2)cc1`, the percent response vs DMSO is 38.4% [may fluoresce violet] (active).

In the case of `CC(C)(C)C(=O)Nc1ccc(-c2cn3cccnc3n2)cc1`, the percent response vs DMSO is 105%.

With `CNS(=O)(=O)c1cccc(C(=O)NC2CCCc3ccccc32)c1` (configuration not stated), the percent response vs DMSO was 101%.

On to `O=C1N(c2ccc(Cl)cc2)C(c2ccc(Cl)cc2)N2CCCN12` (configuration not stated), for which the percent response vs DMSO is 95.4%.

For the compound `O=C(CS(=O)(=O)c1cn(Cc2cccc(F)c2)c2ccccc12)N1CCCCC1`, the percent response vs DMSO is 43% [may fluoresce violet] (active).

On to `COc1ccc(CN2CC(C(=O)NC3CCCCC3)CC2=O)cc1` (configuration not stated), for which the percent response vs DMSO was 99.4%.

On to `CCCCCC(O)c1cccc(OCc2ccc3ccccc3n2)c1` (configuration not stated), for which the percent response vs DMSO is 88.3%.

As to `COCCN(CCOC)S(=O)(=O)c1ccc(C(=O)Nc2nc3c(s2)CCc2ccccc2-3)cc1`, the percent response vs DMSO is 25.1% [may fluoresce violet] (active).

For `COc1ccc(CN(Cc2ccco2)S(=O)(=O)c2ccc(S(=O)(=O)N3CCCC3)cc2)cc1`, the percent response vs DMSO is 107%.

For `COc1ccc(S(=O)(=O)N2CCOC2CNC(=O)C(=O)NCc2ccncc2)cc1C` (configuration not stated), the percent response vs DMSO was 99.3%.

On to `COc1cccc(NC(=O)CSc2nnc(Cc3ccc(OC)c(OC)c3)o2)c1`, for which the percent response vs DMSO was 97.7%.

Turning to `CN(CCCNC(=O)CN1C(=O)CC(C)(C)S(=O)(=O)c2ccccc21)C1CCCCC1`, the percent response vs DMSO is 91.3%.

In the case of `O=C(CSc1ncccn1)NCCc1ccccc1`, the percent response vs DMSO is 99.8%.

With `COC(=O)C1=C(N)Oc2c(oc(CO)cc2=O)C1c1c(F)cccc1Cl` (configuration not stated), the percent response vs DMSO was 103%.

`CCOc1ccccc1N1C(=O)CC(Sc2nccc(C)n2)C1=O` (configuration not stated): the percent response vs DMSO was 101%.

In the case of `CC(=O)Nc1ccc(NC(=O)CS(=O)(=O)c2cn(CC(=O)N3CCCCC3)c3ccccc23)cc1`, the percent response vs DMSO is 97.7%.

Take `COc1ccc(CSc2nnnn2-c2ccc(C(=O)O)cc2)cc1`: the percent response vs DMSO was 99.4%.

Take `COc1cc(OC)c(C(=O)OCC(=O)N2CC(=O)Nc3ccccc32)cc1OC`: the percent response vs DMSO is 93.3%.

With `OCc1nc(CO)n(Cc2ccccc2)n1`, the percent response vs DMSO is 34.3% [may fluoresce violet] (active).

For the compound `COc1ccccc1CNC(=O)C1CCN(S(=O)(=O)c2ccc3c(c2)CC(C)N3C(=O)C2CC2)CC1` (configuration not stated), the percent response vs DMSO is 102%.

As for `O=c1c2c(nc3cc(-c4cccc(Cl)c4)[nH]n13)CCCC2`, the percent response vs DMSO is 99.2%.

For `CCOc1ncccc1C(=O)OCc1cn2cc(Cl)ccc2n1`, the percent response vs DMSO was 45.3% [may fluoresce violet] (active).

Take `COc1ccc(CCNc2cc(N3CCN(C(=O)c4ccccc4OC)CC3)ccc2[N+](=O)[O-])cc1OC`: the percent response vs DMSO is 19.6% [may fluoresce violet] (active).

Take `COc1ccc(C(=O)NC(Cc2ccc(OC(=O)c3ccc(OC)cc3)cc2)C(=O)O)cc1` (configuration not stated): the percent response vs DMSO was 96.9%.

Take `O=C(CS(=O)(=O)c1cn(Cc2ccc(Cl)cc2)c2ccccc12)N1CCOCC1`: the percent response vs DMSO is 91.2%.

As for `COc1cc(C(=O)NCCOC(=O)c2cccc(N(C)C)c2)cc(OC)c1OC`, the percent response vs DMSO is 101%.

As to `C=CCc1cccc(/C=N/NC(=O)COc2ccc(-n3cnnn3)cc2)c1O`, the percent response vs DMSO is 105%.

Regarding `COc1cc(CN2CCCC(C(=O)c3ccc(SC)cc3)C2)cc(Cl)c1O` (configuration not stated), the percent response vs DMSO was 40.5% [may fluoresce violet] (active).

Regarding `CC(=O)Nc1ccc(NC(=O)COC(=O)C2CCC(C(C)(C)C)CC2)cc1` (configuration not stated), the percent response vs DMSO is 103%.

In the case of `Cc1cc(C)cc(N(CC(=O)NC2CCCC2)C(=O)CCC(=O)Nc2cc(C)on2)c1`, the percent response vs DMSO was 46.1% [may fluoresce violet] (active).

For `O=C(c1ccccc1)N1CCN(c2ccc([N+](=O)[O-])c(NCc3ccco3)c2)CC1`, the percent response vs DMSO is 98.5%.

Regarding `Cc1cccc(NC(=O)Cn2c(=O)n(Cc3ccccc3)c(=O)c3c(C)c(C)sc32)c1`, the percent response vs DMSO is 104%.

Take `CC(C)(C)OC(=O)c1c(N)n(CCCN2CCCC2=O)c2nc3ccccc3nc12`: the percent response vs DMSO is 90%.

As to `CCOc1ccc(S(=O)(=O)N2CCC(c3ccccc3)CC2)cc1C(=O)O`, the percent response vs DMSO is 99.8%.

With `COc1ccc(CN2CC(C(=O)NCCN3CCN(c4ccccc4F)CC3)CC2=O)cc1` (configuration not stated), the percent response vs DMSO was 99.6%.

As for `Cc1cccn2c(=O)c3cc(C#N)c(=NC(=O)c4cccnc4)n(CC4CCCO4)c3nc12` (configuration not stated), the percent response vs DMSO is 97.3%.

As to `CCOC(=O)c1c(CN(C)C)n(-c2ccccc2)c2cc(Br)c(O)cc12`, the percent response vs DMSO was 98%.

For `CCOC(=O)c1nnn(-c2nonc2-n2cccc2)c1CN1CCOCC1`, the percent response vs DMSO is 95.3%.

Consider `CCn1cc(C(=O)OCC(=O)Nc2cccc(C)c2)c(=O)c2ccc(C)nc21`, for which the percent response vs DMSO was 96.6%.
